# Bioassay records from PubChem.
# Shown is part of a subset that was picked to be rich in hits.
# Artemis endo inh = Artemis (human) endonuclease inhibition; Q96SD1; recombinant Artemis, quenched FAM hairpin cleavage fluorescence; inhibition, % at 10 µM; 30,000 tested, 0.78% active; AID 686954;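 active means at 10 µM dose, at least 30% inhibition, measured as corrected fluorescence normalized to stimulator and neutral control wells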
# Target sequence (Q96SD1 whole entry, looked up): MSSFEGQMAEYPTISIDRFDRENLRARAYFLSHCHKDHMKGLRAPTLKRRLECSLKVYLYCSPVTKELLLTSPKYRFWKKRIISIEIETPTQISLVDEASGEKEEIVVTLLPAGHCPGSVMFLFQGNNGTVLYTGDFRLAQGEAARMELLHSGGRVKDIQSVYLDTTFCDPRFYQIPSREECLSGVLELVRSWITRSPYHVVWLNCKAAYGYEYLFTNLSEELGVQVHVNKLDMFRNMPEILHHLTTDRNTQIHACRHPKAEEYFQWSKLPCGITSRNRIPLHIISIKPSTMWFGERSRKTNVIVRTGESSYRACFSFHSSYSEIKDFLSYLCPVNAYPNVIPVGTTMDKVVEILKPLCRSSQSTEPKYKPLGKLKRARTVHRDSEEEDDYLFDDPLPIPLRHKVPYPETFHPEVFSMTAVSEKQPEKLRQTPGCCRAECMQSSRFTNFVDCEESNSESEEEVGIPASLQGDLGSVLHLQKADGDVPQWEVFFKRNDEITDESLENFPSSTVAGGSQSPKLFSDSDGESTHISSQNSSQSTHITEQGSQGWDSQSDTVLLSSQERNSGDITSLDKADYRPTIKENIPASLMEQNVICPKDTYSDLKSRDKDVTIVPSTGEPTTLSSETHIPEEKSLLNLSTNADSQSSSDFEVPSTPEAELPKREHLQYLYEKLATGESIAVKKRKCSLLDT
# Numbers without * were called inactive.
SMILES,Artemis endo inh
Brc1ccc(-c2cn3nc4c(nc3n2)CCCC4)cc1,31*
Clc1ccc(Cn2cc(/C=N/n3cnnc3)c3ccccc32)cc1,3
CC(C)COc1ccc(CSCCNC(=S)Nc2ccccc2)cc1,7
CC(=O)NC(=O)COC(=O)/C=C/c1c(C)nn(Cc2c(Cl)cccc2Cl)c1Cl,-5
O=C(NC(=S)NCc1ccccc1)C1CCCCC1,-1
COc1ccc(/C=C2\SC(=S)N(NC(=O)c3csc4c3CCCC4)C2=O)cc1,-1
CC1CCc2nc(NC(=O)CN3CCN(c4ccccc4)CC3)sc2C1 (centres undefined),5
Cc1cc(C)c(NC(=O)c2ccc(CN3CCc4ccccc4C3)cc2)c(C)c1,3
Cc1ccc(C(=O)C(C)OC(=O)c2n[nH]c(=O)c3ccccc23)cc1 (centres undefined),8
COC(=O)c1[nH]c(=O)c2ccccc2c1O,28
Fc1ccc(C2=Nn3c(nnc3-c3n[nH]c4c3CCC4)SC2)cc1,5
O=C(O)CC(C(=O)O)c1cn(Cc2ccccc2)c2ccccc12 (centres undefined),2
Cc1cc(C)c(C(N)=O)c(Nc2ccc3c(c2)OCCO3)n1,-4
Cc1cc(NS(=O)(=O)c2ccc(NC(=O)c3ccco3)cc2)no1,7
O=C(Cc1cn2ccsc2n1)Nc1ccccc1Oc1ccccc1,-1
CC(C)OC(=O)CSc1nnc(SCc2cccc3ccccc23)s1,1
CCOC(=O)c1c(O)c2ccccc2n(-c2ccccc2)c1=O,5
CC(=O)NC(CC(=O)Nc1cccc(S(=O)(=O)N2CCCCC2)c1)c1ccccc1 (centres undefined),-5
CC1=NN(c2cccc(C(=O)O)c2)C(=O)/C1=C\C=C\c1ccco1,31*
COc1ccc(C2NC(=O)c3sc4nc(C)c(C(C)=O)c(-c5ccc(Cl)cc5)c4c3N2)cc1 (centres undefined),4
CC1CCCCN1C(=O)c1ccc(S(=O)(=O)N2CCCCC2C)cc1 (centres undefined),-3
O=C(N/N=C/c1ccco1)c1cc(-c2ccc3ccccc3c2)n[nH]1,23
CCOC(=O)n1c(=O)n(Cc2c(Cl)cccc2Cl)c2ccccc21,10
COc1ccc(C(=O)CSc2nnc(-c3ccccc3)o2)cc1,-3
Nc1c(C(=O)c2ccccc2)sc2snc(SCC(=O)c3ccccc3)c12,22
O=[N+]([O-])c1ccccc1/C=C/C=N/n1c(-c2ccc(Cl)cc2)n[nH]c1=S,30*
CCN(CC)c1ccc(-c2nn3c(-c4n[nH]c5c4CCC5)nnc3s2)cc1,58*
Cc1nc(-c2ccccc2O)n(-c2ccccc2)n1,-2
C=CCn1c(SCn2nnc3ccccc3c2=O)nnc1C1CCCCC1,-3
